This is an account of results in PubChem BioAssay AID777 (Sanford-Burnham Center for Chemical Genomics, 2007).

As a reminder, the inhibition is the drop in the measured response relative to a control, in per cent.

Among all 96,000 compounds or so, about 19,000 (20%) were called active. Not all results are given here. Values without a mark were called inactive.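 How the source made its calls: active means blocking of liver enzyme CYP2C9 beyond about 50% at 5 µM (limit read from the data); inactive means the rest.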

For this assay, the target named is Cytochrome P450 2C9 (Homo sapiens) (UniProt P11712). The assay can be described thus: blockers of cytochrome P450 2C9 activity – biochemical, luminescence, ADME assay, primary screen (AID 777). The note with it: CYP2C9 Supersomes, luciferin-H conversion, at 5 µM, hits give high values.
Sequence of Cytochrome P450 2C9 (Homo sapiens) (P11712 whole entry, looked up): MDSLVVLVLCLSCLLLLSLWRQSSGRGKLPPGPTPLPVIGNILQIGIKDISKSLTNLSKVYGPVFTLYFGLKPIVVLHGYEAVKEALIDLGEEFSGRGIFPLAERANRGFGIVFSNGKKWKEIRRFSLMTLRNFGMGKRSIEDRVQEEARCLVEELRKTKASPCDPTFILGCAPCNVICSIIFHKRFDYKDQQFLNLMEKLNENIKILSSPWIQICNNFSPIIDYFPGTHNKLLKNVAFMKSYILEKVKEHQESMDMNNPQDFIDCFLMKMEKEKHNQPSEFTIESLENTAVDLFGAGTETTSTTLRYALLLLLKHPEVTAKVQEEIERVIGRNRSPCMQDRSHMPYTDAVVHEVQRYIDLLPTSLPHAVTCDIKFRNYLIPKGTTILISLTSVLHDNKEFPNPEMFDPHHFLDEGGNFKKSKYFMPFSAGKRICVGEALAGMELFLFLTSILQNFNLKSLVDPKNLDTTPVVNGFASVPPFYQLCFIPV
Regarding `CC1COC2C(O1)N(S(C)(=O)=O)CCN2S(C)(=O)=O` (centres undefined), the inhibition is -18.1%.

`c1ccc(COc2nsnc2N2CCOCC2)cc1`: the inhibition was 30.3%.

`CCc1ccc(/C=N/NC(=O)c2ccc(OC3CCCC3)cc2)s1`: the inhibition is -41.1%.

As to `COCCCNC(=O)Cn1cc(C(=O)C2CC2)c2ccccc21`, the inhibition is 11.2%.

Consider `Fc1ccc(N2N=C(c3cccs3)CC2c2ccco2)c(F)c1` (centres undefined), for which the inhibition is 15.7%.

Regarding `O=C(NCCc1ccc2c(c1)OCCO2)c1cc2ccccc2o1`, the inhibition was 35.2%.

For the compound `Cc1cc(=O)[nH]c(SCc2cc(Cl)ccc2OC(F)F)n1`, the inhibition was 76.4% (active).

In the case of `COc1ccc(Cc2nnnn2CC(=O)O)cc1`, the inhibition was -11.9%.

As to `Cn1nc(C(F)(F)F)c(C(=O)Nc2cccc(C(F)(F)F)c2)c1SCc1ccc(Cl)cc1`, the inhibition is 97.5% (active).

With `CCCNc1ncnc2sc(C)c(C)c12`, the inhibition is 8.4%.

Take `O=S(=O)(NCCOc1cccc2cccnc12)c1ccc(F)cc1`: the inhibition is -234%.

In the case of `O=C(C(c1ccccc1)c1ccccc1)N1CCN(CC(O)COc2ccccc2)CC1` (centres undefined), the inhibition was 65.6% (active).

For the compound `CCOc1ccc(CNC(=O)C2CC(=O)N(C3CCCC3)C2)cc1OC` (centres undefined), the inhibition is 7.1%.

Regarding `CCOC(=O)C1CCCN(C(=O)CN(c2ccc(OC)cc2)S(=O)(=O)c2c(C)noc2C)C1` (centres undefined), the inhibition was 11%.

On to `CCOc1ccc(N=C2SC(C(=O)O)CC(=O)N2C)cc1` (centres undefined), for which the inhibition is -4.3%.

With `COc1ccc(C(=O)Nc2c(N)nc(SCC(=O)N3CCC(C)CC3)[nH]c2=O)cc1OC`, the inhibition is -5.6%.

`COc1ccc(C2C(C#N)=C(N)Oc3n[nH]c(C)c32)cc1CN1CCN(c2ccc(F)cc2)CC1` (centres undefined): the inhibition is 28%.

For the compound `CC(=O)c1cc(-c2ccccc2)[nH]c1N1CCCC1`, the inhibition is 12.9%.

`COc1ccc(OC)c(N=Cc2c(O)[nH]c3ccccc23)c1`: the inhibition was 15.1%.

Take `Cc1ccc(N(CC(=O)Nc2cccc(N(C)S(C)(=O)=O)c2)S(C)(=O)=O)cc1`: the inhibition was 5.5%.

Turning to `Cc1ccc2cccc(O)c2[n+]1[O-]`, the inhibition was 11.3%.

As for `CCc1nnc(NC(=O)c2nc3nccc(C)n3n2)s1`, the inhibition is 1.9%.

As for `CCn1c(SCC(=O)Nc2nccs2)nnc1-c1ccncc1`, the inhibition was 28%.

In the case of `CC1(C)Cc2cccc(OCC(N)=O)c2O1`, the inhibition is -6.4%.

On to `COc1cccc(-c2nc3cc(C)ccc3o2)c1`, for which the inhibition is 53.3% (active).

For the compound `CCC(C(=O)NCc1ccc(OC)cc1)n1nc(C)n2c(cc3occc32)c1=O` (centres undefined), the inhibition is 82.8% (active).

On to `COc1ccc2c(c1)cc1n2CCN=C1NN`, for which the inhibition was 42.7%.

Turning to `c1ccc(CSc2nnc(-c3ccco3)c(-c3ccco3)n2)cc1`, the inhibition is 72.9% (active).

Regarding `CCNC(=O)N1CCNC(=O)C1CC(=O)Nc1ccc(C(=O)OCC)cc1` (centres undefined), the inhibition was 1.1%.

As to `Cc1ccc(C(=O)N/N=C/c2sc(=O)n(Cc3cccc(C(=O)O)c3)c2Cl)cc1`, the inhibition is 12.3%.

On to `COc1ccc(C2=NOC(C(=O)NCc3ccco3)C2)cc1OC` (centres undefined), for which the inhibition was -31.2%.

Regarding `CCOC(=O)C1CCCN(C(=O)C2CCN(c3nnc(-n4cccc4)s3)CC2)C1` (centres undefined), the inhibition was 25.6%.

For the compound `CNC(=O)c1nnn(-c2ccccc2)c1C(=O)NC`, the inhibition is -7.1%.

Regarding `Cc1cc(C(C)(C)C)oc1C(=O)N(CC(=O)NC1CCCC1)Cc1ccc(Cl)cc1`, the inhibition was -11.5%.

As for `O=C(/C=C/Nc1ccccc1)c1cnc(-c2ccccc2)s1`, the inhibition is 12.6%.

In the case of `CCOC(=O)CSc1nnc(CNc2nc(-c3ccccc3)cs2)n1C`, the inhibition is -2.1%.

Take `Cc1ccc(C)c(NC(=O)c2ccc(OC(=O)c3ccco3)cc2)c1`: the inhibition is -24%.

As for `Cc1ccc2cc(CCNC(=O)c3c(-c4ccccc4Cl)noc3C)c(=O)[nH]c2c1`, the inhibition is 93.8% (active).

With `O=C(NCCc1ccco1)c1nn(Cc2ccccc2)c(=O)c2ccccc12`, the inhibition is 7.4%.

Take `COc1cc(Cl)c(S(=O)(=O)N2CCN(Cc3ccc4c(c3)OCO4)CC2)cc1Cl`: the inhibition was 20.7%.

In the case of `COc1ccc(-c2c3c(=O)n(C)c(=O)n(C)c3cn2NC(C)=O)cc1`, the inhibition is 1.5%.

`O=C(NCc1cccnc1)c1cn(-c2ccccc2)nc1-c1cccs1`: the inhibition is 95.7% (active).

Take `N#C/C(=C\c1ccccc1)c1n[nH]c(Cn2cncn2)n1`: the inhibition was 27%.

Turning to `Cc1ccc(C(=O)NC2CCN(C(=O)N3CCOCC3)CC2)cc1`, the inhibition was -6.4%.

`COc1nc(Oc2ccc(=O)n(C)n2)nc(N(C)C)n1`: the inhibition is -16.1%.

With `CSc1ccc(C#N)cc1NC(=O)c1cccc(Cl)c1`, the inhibition is 18.2%.

As for `Cc1cccc(Nc2ccccc2C(=O)NCc2ccco2)c1C`, the inhibition was 27.2%.

For the compound `COc1ccc(/C(N)=N/OC(=O)Oc2ccccc2)cc1`, the inhibition is 21.5%.

As to `Cc1nn(CC(=O)Nc2nc3ccccc3s2)c(C)c1[N+](=O)[O-]`, the inhibition is 89.2% (active).

As to `COc1ccccc1NC(=O)CSc1nnc(Cc2cccn2C)n1-c1ccc(F)cc1`, the inhibition is 62.7% (active).

For the compound `N/C(=N\c1nc2ccccc2o1)NC(=O)C(Cc1ccccc1)N1C(=O)c2ccccc2C1=O` (centres undefined), the inhibition was 89.2% (active).

In the case of `COC(=O)c1ccc(/C=N\n2c(C)nnc2C)cc1`, the inhibition was -3.4%.

Regarding `Cc1ccc(S(=O)(=O)Nc2nc3ccccc3nc2N2CCc3ccccc3C2)cc1`, the inhibition is 96% (active).

Take `C=CCN(C(=O)Cn1ncc2c1-c1cc(C)ccc1OC2)c1ccccc1`: the inhibition was 38.4%.

Regarding `O=C(CC1Nc2ccccc2NC1=O)Nc1ccccc1` (centres undefined), the inhibition is 6.5%.

As for `CCN(CC(=O)NC(C)C)C(=O)CCNC(=O)c1ccc(Cl)cc1`, the inhibition is 6.3%.

As to `CSC1=N/C(=C\c2ccc3c(c2)OCO3)C(=O)S1`, the inhibition was 1.7%.

`CC(C)C(NC(=O)OCc1ccccc1)C(=O)OCC(=O)N1C(C)CCCC1C` (centres undefined): the inhibition was 1.2%.

Regarding `COc1cccc(N2CCN(C(=O)Nc3ccc4c(c3)NC(=O)CO4)CC2)c1`, the inhibition was 13%.

Consider `CCn1ncc(Br)c1C(=O)Nc1cc(C)ccc1F`, for which the inhibition is -6.9%.

As to `O=C(c1cccc2ccccc12)N1CCN(c2ccccc2F)CC1`, the inhibition was -14.7%.

Take `CCc1c(C)sc(NC(=O)OC)c1C(=O)N1CCOCC1`: the inhibition was -10.7%.

Regarding `COc1ccc(N2CCN(Cc3cc(=O)oc4ccc5ccccc5c34)CC2)cc1`, the inhibition is 22.6%.

As for `CCOC(=O)C1(C(F)(F)F)N=C(N(C)C)OC(N(C)C)=N1`, the inhibition is 5.6%.

In the case of `Cn1cc(S(=O)(=O)N2CCN(c3ccc(F)cc3)CC2)c(=O)n(C)c1=O`, the inhibition is -8.1%.

Turning to `Cc1cc(C)nc(N(C#N)CC(=O)Nc2ccccc2)n1`, the inhibition was 7.1%.

Take `O=C(N/N=C/c1ccsc1)c1cc(O)cc(O)c1`: the inhibition is 5.4%.

With `CCn1c(SCC(=O)Nc2nc(C)cs2)nnc1C(C)NC(=O)c1ccccc1` (centres undefined), the inhibition is 21.2%.

Take `Cc1cccc(N(CC(=O)N=Nc2c(O)[nH]c3ccccc23)S(C)(=O)=O)c1C`: the inhibition is 44.2%.

For the compound `CCN(CC)CCn1c(=S)[nH]c2ncccc2c1=O`, the inhibition is 16.3%.

In the case of `Cc1cc(NC(=O)COn2nnc3ccccc32)no1`, the inhibition was 24.9%.

As for `O=S(=O)(c1cccc2nonc12)N1CCN(c2cccc(Cl)c2)CC1`, the inhibition was 12.3%.

As for `CCCCn1c(CCCNC(=O)CC)nc2ccccc21`, the inhibition was -16.5%.

`CSc1ccc(S(=O)(=O)NCc2ccc(Cl)cc2)cc1`: the inhibition is -49.2%.

Regarding `COc1ccc(Cl)cc1NC(=O)CN(C)C(=O)CNC(=O)C12CC3CC(CC(C3)C1)C2`, the inhibition was 44.8%.

Consider `Cc1ccc(C)c(N2CCN(C(=O)CCCCn3c(=O)[nH]c4ccccc4c3=O)CC2)c1`, for which the inhibition is 61.9% (active).

On to `Cc1csc(NC(=O)CN2CCCCCC2)n1`, for which the inhibition is 0.6%.

As for `CCOC(=O)c1sc(NC(=O)CSc2nnc(-c3ccco3)o2)c(C(=O)OCC)c1C`, the inhibition is 78.6% (active).

`Cc1ccc(C(C(=O)NC2CCCC2)N(Cc2ccco2)C(=O)CCC(=O)Nc2ccccn2)cc1` (centres undefined): the inhibition was 28.7%.

With `COc1ccc(-c2nnc(SC(C)C#N)o2)cc1` (centres undefined), the inhibition is 13.9%.

Turning to `c1ccc(Cc2nn3c(Cn4cnc5ccccc54)nnc3s2)cc1`, the inhibition was 24.4%.

In the case of `O=S1(=O)C=C(SCCN2CCCC2)c2ccccc21`, the inhibition was 14%.

For the compound `Cc1cc(C)cc(OCc2nnc(SCC(=O)OC3CCCCC3)o2)c1`, the inhibition was -1.3%.

Regarding `Cc1cc(C)cc(NC(=O)CSCc2cnn(-c3ccccc3)c2-n2cccc2)c1`, the inhibition is 44%.

On to `Cn1c(=O)c2c(nc(SCCNS(=O)(=O)c3ccccc3)n2C)n(C)c1=O`, for which the inhibition was 42.7%.

Consider `COC(CNC(=O)Cn1ncc2ccsc2c1=O)OC`, for which the inhibition was -15.8%.

In the case of `CCOC(=O)n1c(SCC(=O)N(CC)CC)nc2ccccc21`, the inhibition was 30.9%.

As for `N#CC1=C(SCc2ccc(C#N)cc2)N=C(N)C(c2nc(-c3ccccc3)cs2)C12CCCCC2` (centres undefined), the inhibition is 98.6% (active).

For `O=C(CN1CCN(c2ccccn2)CC1)NC1CCCCC1`, the inhibition was 23.5%.

With `O=C(NCc1ccco1)C1CCCN(S(=O)(=O)c2cnc[nH]2)C1` (centres undefined), the inhibition is 27.3%.

Take `O=C1c2ccccc2C(=O)N1CCCc1nc(-c2ccccc2)no1`: the inhibition was 24.2%.

For `CCn1c(SCC(=O)Nc2ccc3c(c2)OCCO3)nc2c(c1=O)SC(C)C2` (centres undefined), the inhibition is 92.9% (active).

Regarding `Cc1nc(N2CCCC2C(=O)O)c2oc3ccccc3c2n1` (centres undefined), the inhibition was -6.6%.

As to `COc1cccc(N(CC(=O)Nc2cccc(N(C)S(C)(=O)=O)c2)S(C)(=O)=O)c1`, the inhibition is 57.7% (active).

Regarding `Cn1c(=NC(=O)C2CC2)sc2cc(F)cc(F)c21`, the inhibition was -15.8%.

As to `Cc1ccc(OCC(=O)Nc2ccc(-c3nnc(-c4ccco4)o3)cc2)cc1`, the inhibition was 66.3% (active).

On to `Cn1c(COc2ccc(Cl)cc2)nc2ccccc2c1=O`, for which the inhibition was 43.9%.

As for `O=C(Nc1ccc(Sc2ccc(Br)cc2)cc1)c1ccco1`, the inhibition is 3.3%.

For `CC(C)CCNC(=O)Cn1c(=O)oc2cc(S(=O)(=O)N3CC(C)CC(C)C3)ccc21` (centres undefined), the inhibition was 51.3% (active).
